Data on nine molecules can be found in PubChem BioAssay (NCI).

The panel holds about 83,000 compounds, 20% with a hit somewhere; the sample as a whole holds those more often.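 Assay: single dose, 48 h. Readout: percent growth (0 = no net growth; negative = cell death). Active: <10.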 Unmarked numbers belong to inactive results. The source made the active and inactive calls.

Among the test systems are DU-145 prostate; K-562 leukemia; MALME-3M melanoma; MDA-MB-231 breast; RXF 393 renal; SF-268 CNS; SF-295 CNS; SF-539 CNS; M14 melanoma; HCT-15 colon; HT29 colon; SNB-75 CNS; SNB-19 CNS; U251 CNS; SK-MEL-5 melanoma; UACC-62 melanoma; LOX IMVI melanoma; SK-MEL-28 melanoma; UACC-257 melanoma; PC-3 prostate.
Holding throughout (experiment): NCI-60 one-dose screen, 48 h (100 = growth as untreated, 0 = no growth, -100 = all killed)
What all share (details): 10 µM

For `COc1cc2c3c(n(C4CCNCC4)c(=O)c2cc1OC)-c1cc2c(cc1C3=O)OCO2`, the growth in the assay on DU-145 prostate is -92.8% (active); with K-562 leukemia it was -48.8% (active); with MALME-3M melanoma, -68.4% (active); in the assay with MDA-MB-231 breast it was -69.1% (active); with RXF 393 renal, -56.4% (active); in the assay with SF-268 CNS, -60% (active). Moreover, the growth was -70.7% (active) in the assay on SF-295 CNS; -65.8% (active) with SF-539 CNS; -76.1% (active) with M14 melanoma; -73.8% (active) in the assay on HCT-15 colon; -58.3% (active) in the assay with HT29 colon; -61.7% (active) in the assay with SNB-75 CNS. The growth is -54.8% (active) in the assay on SNB-19 CNS; -64.3% (active) with U251 CNS; -89.3% (active) in the assay with SK-MEL-5 melanoma; -76.6% (active) in the assay on UACC-62 melanoma; -73.1% (active) in the assay with LOX IMVI melanoma; -5.66% (active) in the assay with SK-MEL-28 melanoma.

Regarding `C=C/C(C)=C/C[C@]1(C)[C@H](C)[C@@H](OC(=O)CCC)[C@H](O)[C@@]23C(=C[C@H](OC)C[C@@H]12)[C@@H](OC(=O)CCC)O[C@H]3OC(C)=O`, the growth was 14.3% in the assay on DU-145 prostate; 10.3% with K-562 leukemia; -63.7% (active) in the assay with MALME-3M melanoma; -62.7% (active) in the assay with MDA-MB-231 breast; -89.4% (active) in the assay on RXF 393 renal; -8.13% (active) with SF-268 CNS. The growth with SF-295 CNS is -59.6% (active); in the assay with SF-539 CNS, -74.4% (active); in the assay on M14 melanoma it was -45.7% (active); in the assay with HCT-15 colon it was -67.4% (active); with HT29 colon, -66.9% (active); in the assay on SNB-75 CNS, -84.1% (active). Further, the growth is 27.4% with SNB-19 CNS; -22% (active) with U251 CNS; -88% (active) in the assay on SK-MEL-5 melanoma; -78.3% (active) in the assay with UACC-62 melanoma; -66.4% (active) in the assay with LOX IMVI melanoma; -49.8% (active) in the assay on SK-MEL-28 melanoma.

Regarding `CC(C)(C)c1ccc(S(=O)(=O)N[C@H]2CC[C@H]3[C@@H]4CCc5cc(O)ccc5[C@H]4CC[C@]23C)cc1`, the growth in the assay with DU-145 prostate was 62.9%; with K-562 leukemia, 17%; with MALME-3M melanoma it was 25.6%; in the assay on MDA-MB-231 breast, 33.7%; in the assay with RXF 393 renal, 12%; in the assay with SF-268 CNS, 50.9%. In addition, the growth is 78.7% in the assay with SF-539 CNS; 68.7% in the assay with UACC-257 melanoma; 45.8% in the assay on M14 melanoma; 34.7% in the assay with HCT-15 colon; 10.2% in the assay on HT29 colon; 55.4% in the assay on SNB-75 CNS. For the same molecule, the growth in the assay on SNB-19 CNS was 80.6%; in the assay on PC-3 prostate, 30.6%; in the assay on SK-MEL-5 melanoma, 40.4%; in the assay on UACC-62 melanoma it was 61.2%; in the assay with SK-MEL-28 melanoma, 79.1%.

With `C[C@]12CC[C@@H]3c4ccc(OS(=O)(=O)O)cc4CC[C@H]3[C@@H]1CC[C@@H]2NS(=O)(=O)c1ccc(-c2ccccc2)cc1`, the growth with DU-145 prostate was 75.3%; in the assay with K-562 leukemia, 26.8%; with MALME-3M melanoma it was 60.8%; with MDA-MB-231 breast, 84.3%; in the assay with RXF 393 renal, 53.1%; in the assay on SF-268 CNS, 69.8%. The growth with SF-539 CNS is 90.1%; in the assay on UACC-257 melanoma, 77.2%; in the assay on M14 melanoma, 62.8%; with HCT-15 colon it was 52.6%; in the assay with HT29 colon it was 50%; in the assay on SNB-75 CNS, 75.6%. The growth in the assay with SNB-19 CNS is 89.6%; in the assay with PC-3 prostate, 41%; in the assay on SK-MEL-5 melanoma, 67.4%; in the assay on UACC-62 melanoma, 79.1%; with SK-MEL-28 melanoma, 95.8%.

`O=C(CCCNC(=O)c1nc(-c2ccccc2)n(-c2ccccc2)n1)NO`: the growth in the assay with DU-145 prostate is 108%; in the assay on K-562 leukemia, 106%; in the assay with MALME-3M melanoma it was 99.4%; with MDA-MB-231 breast it was 103%; in the assay with RXF 393 renal, 103%; in the assay on SF-268 CNS, 105%. Further, the growth is 105% in the assay on SF-295 CNS; 107% in the assay on SF-539 CNS; 98% in the assay with M14 melanoma; 104% in the assay with HCT-15 colon; 90.1% in the assay with HT29 colon; 107% in the assay on SNB-75 CNS. For the same molecule, the growth with SNB-19 CNS is 98.1%; in the assay with SK-MEL-5 melanoma it was 104%; in the assay on UACC-62 melanoma, 102%; in the assay on LOX IMVI melanoma it was 97.9%; with SK-MEL-28 melanoma it was 109%.

As for `COc1ccc2nc3cc(Cl)ccc3c(N)c2c1`, the growth is -96.8% (active) in the assay on DU-145 prostate; -60.6% (active) with K-562 leukemia; -71.8% (active) in the assay with MALME-3M melanoma; -94.1% (active) with MDA-MB-231 breast; -98.1% (active) with RXF 393 renal; -85.7% (active) in the assay with SF-268 CNS. The growth was -90.3% (active) in the assay with SF-539 CNS; -81.2% (active) in the assay with UACC-257 melanoma; -95.6% (active) in the assay with M14 melanoma; -65% (active) in the assay on HCT-15 colon; -67.3% (active) in the assay on HT29 colon; -99.3% (active) in the assay on SNB-75 CNS. The growth was 4.71% (active) in the assay with SNB-19 CNS; -74.3% (active) in the assay with U251 CNS; -73% (active) with PC-3 prostate; -95.6% (active) in the assay with SK-MEL-5 melanoma; -94.7% (active) in the assay on LOX IMVI melanoma; -98.4% (active) in the assay with SK-MEL-28 melanoma.

`CCOC(=O)c1sc2ncnc(Nc3ccc(NC(=O)Nc4ccc(Cl)cc4)cc3)c2c1C`: the growth with DU-145 prostate is 54%; with K-562 leukemia, 83.7%; with MALME-3M melanoma, 26.4%; with MDA-MB-231 breast, 23.8%; with RXF 393 renal, 19.4%; in the assay on SF-268 CNS, 72.1%. Besides, the growth with SF-295 CNS was 33.1%; in the assay with SF-539 CNS it was -1.23% (active); in the assay with M14 melanoma, 64.8%; in the assay with HCT-15 colon, 33.9%; in the assay on HT29 colon, 43%; with SNB-75 CNS, 17.6%. The growth is 73.7% with SNB-19 CNS; 26.3% in the assay on U251 CNS; 32.2% in the assay with SK-MEL-5 melanoma; 44.4% with LOX IMVI melanoma; 79.5% in the assay on SK-MEL-28 melanoma.

`O=C1/C(=C/c2cccc(F)c2)Cc2ccccc21`: the growth is 113% in the assay on DU-145 prostate; 106% with K-562 leukemia; 106% with MALME-3M melanoma; 112% in the assay with MDA-MB-231 breast; 99.4% in the assay with RXF 393 renal; 112% with SF-268 CNS. The growth in the assay on SF-295 CNS was 77.9%; in the assay on SF-539 CNS, 110%; in the assay on M14 melanoma, 98.8%; in the assay on HCT-15 colon it was 93.7%; in the assay with HT29 colon, 94.6%; with SNB-75 CNS it was 89.4%. Moreover, the growth was 98.7% in the assay with SNB-19 CNS; 90% in the assay with PC-3 prostate; 99.4% in the assay on SK-MEL-5 melanoma; 99.2% with UACC-62 melanoma; 96.7% with LOX IMVI melanoma; 105% in the assay with SK-MEL-28 melanoma.

Consider `Cc1cc(SCc2ccccc2)nc(N)n1`, for which the growth is 104% with DU-145 prostate; 105% with K-562 leukemia; -0.674% (active) with MALME-3M melanoma; 107% in the assay on MDA-MB-231 breast; 124% in the assay with RXF 393 renal; 100% in the assay with SF-268 CNS. Moreover, the growth is 102% with SF-295 CNS; 125% in the assay on UACC-257 melanoma; 115% in the assay with M14 melanoma; 104% with HCT-15 colon; 92.1% in the assay on SNB-19 CNS; 118% in the assay on U251 CNS. The growth in the assay with PC-3 prostate was 111%; with SK-MEL-5 melanoma, 117%; in the assay with LOX IMVI melanoma it was 103%; in the assay with SK-MEL-28 melanoma it was 106%.
